Assay results: the supplement of paper PMC6555819

How the values were obtained:
Experiment in all cases: PBM binding z-score (relative to random genomic background probes); higher = stronger binding; sequences stand for … in GC…GCGATTGACAGCGTAGAATGAAGG
[1] = system: FXR:RXRa (NR concentration 270 nM, RXRa partner concentration 90 nM)
Outline: (§1)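 Each nuclear receptor dimer, without ligand, was incubated for 1 h on custom Agilent 4×180K protein-binding microarrays. Binding was detected with antibodies against each partner (one per run), and scanned fluorescence was regression-normalized. The binding z-scores are referenced to random human genomic background probes.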

[2] = system: LXRa:RXRa (NR concentration 270 nM, RXRa partner concentration 90 nM)
Outline: as §1

[3] = system: LXRa homodimer (NR concentration 270 nM)
Outline: as §1

[4] = system: LXRb:RXRa (NR concentration 270 nM, RXRa partner concentration 90 nM)
Outline: as §1

[5] = system: LXRb homodimer (NR concentration 270 nM)
Outline: as §1

[6] = system: PPARa:RXRa (NR concentration 270 nM, RXRa partner concentration 90 nM)
Outline: as §1

[7] = system: PPARg:RXRa (NR concentration 180 nM, RXRa partner concentration 90 nM)
Outline: as §1

[8] = system: PPARg:RXRa 270nM:90nM, anti-RXR (NR concentration 270 nM, RXRa partner concentration 90 nM)
Outline: as §1

[9] = system: PPARg:RXRa 30nM:10nM, anti-RXR (NR concentration 30 nM, RXRa partner concentration 10 nM)
Outline: as §1

[10] = system: PPARg:RXRa 90nM:30nM, anti-RXR (NR concentration 90 nM, RXRa partner concentration 30 nM)
Outline: as §1

[11] = system: PPARg:RXRa DBDmut IVT, anti-RXR (DBD mutation: RXRa K156A/R161A, NR concentration 270 nM, RXRa partner concentration 90 nM)
Outline: as §1

[12] = system: PPARg:RXRa IVT, anti-PPARg (NR concentration 270 nM, RXRa partner concentration 90 nM)
Outline: as §1

[13] = system: PPARg DBDmut:RXRa IVT, anti-PPARg (DBD mutation: PPARg1 K132A/R137A, NR concentration 270 nM, RXRa partner concentration 90 nM)
Outline: as §1

[14] = system: PPARg DBDmut IVT, anti-PPARg (DBD mutation: PPARg1 K132A/R137A, NR concentration 270 nM)
Outline: as §1

[15] = system: PPARg homodimer (NR concentration 180 nM)
Outline: as §1

[16] = system: PXR:RXRa (NR concentration 270 nM, RXRa partner concentration 90 nM)
Outline: as §1

[17] = system: PXR homodimer (NR concentration 270 nM)
Outline: as §1

[18] = system: RARa:RXR (NR concentration 270 nM, RXRa partner concentration 90 nM)
Outline: as §1

[19] = system: RARa homodimer (NR concentration 270 nM)
Outline: as §1

[20] = system: RARb:RXRa (NR concentration 270 nM, RXRa partner concentration 90 nM)
Outline: as §1

Sequence | PBM binding z-score [1] | PBM binding z-score [2] | PBM binding z-score [3] | PBM binding z-score [4] | PBM binding z-score [5] | PBM binding z-score [6] | PBM binding z-score [7] | PBM binding z-score [8] | PBM binding z-score [9] | PBM binding z-score [10] | PBM binding z-score [11] | PBM binding z-score [12] | PBM binding z-score [13] | PBM binding z-score [14] | PBM binding z-score [15] | PBM binding z-score [16] | PBM binding z-score [17] | PBM binding z-score [18] | PBM binding z-score [19] | PBM binding z-score [20]
CGAACTAGGTCATTGACAGGACAGTGCATAGTAA | 4.46 | 3.18 | 0.766 | 2.04 | -0.0575 | 4.8 | 7.55 | 6.33 | 3.65 | 5.79 | 7.99 | 8.21 | 2.11 | 0.779 | 1.71 | 1.76 | 0.634 | 2.28 | 0.279 | 3.66
CGTCAAAGTTCAACTAAGGTGACGTAAAGCACGC | 7.03 | 6.44 | 4.17 | 4.04 | 2.05 | 5.05 | 5.01 | 5.86 | 2.52 | 4.48 | 0.538 | 2.53 | -0.0247 | 0.457 | 4.07 | 5.89 | 4.65 | 4.4 | 1.76 | 5.17
TCTGCTAGGCCAGTTGGTCAGCTAACGAGCTGCC | -3.09 | -0.955 | -1.26 | -1.27 | -0.666 | -0.606 | -1.07 | 0.229 | 0.768 | 0.446 | 0.789 | 0.538 | -0.123 | -0.684 | -2.67 | -0.743 | -1.82 | -0.933 | -1.48 | 0.442
TCGAGTAGGTTAGTCGGTGCATTCAGCCAACATA | -0.341 | -0.428 | -0.522 | -0.341 | -1.16 | 0.254 | -0.329 | 0.678 | 1.05 | 0.958 | 1.78 | 1.93 | -0.29 | -0.55 | 0.152 | 0.147 | -0.142 | 0.0978 | 0.0806 | -0.085
CCTACTGGGCCAAGGTCATTTATCAGTCAAAGCA | 3 | 3 | 1.94 | 3.53 | 0.242 | 3.92 | 4.1 | 4.33 | 1.69 | 3.57 | 3.45 | 4.56 | -0.913 | -0.873 | 1.83 | 3.22 | 1.73 | 3.28 | 0.0192 | 3.15
ATCTCTAGGTATCCAAGTTCAGTGAATGCCGAAC | 0.313 | 0.879 | 2 | 0.57 | 0.976 | 0.511 | 0.0341 | 0.21 | 0.21 | 0.503 | 0.377 | 0.859 | 0.495 | 0.766 | 1.01 | 1.5 | 1.56 | 0.618 | 0.883 | 0.966
TTACCAAGGTTAGCTGAGGTCGTTGATCCAACTC | 2.11 | 4.83 | 0.313 | 2.51 | -0.743 | 2.24 | -0.0441 | 0.6 | 0.0802 | 0.486 | 0.191 | 0.594 | -0.413 | -0.849 | 0.103 | 5.71 | 1.46 | 2.83 | -0.023 | 2.1
ATATGTAGGTTAAGAGTCATTCAGGTTGGTTCGC | 0.855 | 1.47 | 0.703 | 1.18 | 0.774 | 4.58 | 8.36 | 7.68 | 6.62 | 8.28 | 7.43 | 7.13 | 1.39 | 1.44 | 2 | 1.5 | 0.614 | 1.5 | 1.72 | 1.42
GGAACGAGGGCATTCGAATTGATAGCATGGCGAT | 0.807 | 0.373 | -0.335 | 0.239 | -0.211 | 1.31 | 1.15 | 1.14 | 0.413 | 0.651 | 3.02 | 2.16 | -0.249 | -0.176 | -0.045 | 0.719 | 0.241 | 0.841 | -0.483 | 1.9
TGAATGAGGTTAAAGATAAGGGAACGTGGCGTCG | 2.65 | 2.28 | 0.104 | 1.5 | 0.393 | 3.54 | 2.88 | 3.98 | 1.97 | 3.5 | 2.35 | 2.62 | 1.71 | 0.597 | 0.427 | 1.37 | 0.106 | 2.09 | -0.181 | 2.04
AGAATGAGGTTAGACGTAGATCAGGGAAGAAAGT | 0.755 | 0.774 | 0.0351 | 0.67 | -0.107 | 2.02 | 0.989 | 1.22 | 0.406 | 0.527 | 3.27 | 1.52 | 0.96 | 1.16 | 0.901 | 0.631 | 0.578 | 1.17 | 0.74 | 1.21
CCGACTGTGGCAGAAAGGTTACCATACCATCCGG | 0.385 | 0.528 | 0.0726 | 0.75 | -0.636 | 2.16 | 2.03 | 3.65 | 1.73 | 3.6 | 0.332 | 0.812 | -0.741 | -1.03 | 0.662 | 0.984 | -0.427 | 1.47 | -0.0301 | 1.45
CCTAGTTGGTCAAGGTCACACAGGCTATAGGTAC | 4.41 | 4.07 | 1.88 | 3.56 | 0.583 | 4.31 | 3.32 | 3.88 | 1.62 | 2.62 | 2.08 | 3.64 | 0.89 | 0.538 | 3.81 | 4.67 | 3.92 | 4.96 | 2.03 | 4.34
GCTTGTAAATCAAGGTTAAGAAAGACTAAGCTAA | 0.61 | 1.71 | 0.223 | 0.926 | -0.355 | 1.56 | 0.214 | 0.467 | 0.122 | 0.622 | 0.268 | 0.664 | -0.64 | 0.161 | 0.00597 | 0.564 | -0.123 | 1.05 | -0.0975 | 0.808
CTCGAAATGTCGTGCTCAGGTGAGTATACCAAAC | 0.0674 | -0.048 | -0.175 | -0.182 | 0.0146 | -0.0536 | -0.165 | -0.324 | 0.0529 | -0.0106 | -0.127 | 0.323 | 0.0105 | 0.169 | -0.101 | -0.206 | -0.0833 | 0.0583 | 0.245 | 0.417
